Measured values published in PubChem BioAssay (Tox21).
Several values for one entry are separate records, joined by “and”; a condition that tells them apart may be missing. Equal values may be shown once. Inconclusive results are not listed. Some compounds were tested as several samples or in several runs, with calls that do not always agree. Activity calls are given as the source filed them. Unless noted, calls come from the whole dose curve; as a rule, active = well fitted curve in the direction sought with a large enough effect in the repeat runs; inconclusive = weak or mixed curves; inactive = no such curve, though single readings can be large; an effect the other way counts as inactive or inconclusive.

Tests used:
[1] = qHTS assay to identify small molecule agonists of the sonic hedgehog signaling (Shh) pathway (AID 1259368; calls by dose curve;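 note: NIH/3T3-derived 3T3Gli1-Luc cells carrying a stable Gli1-driven firefly luciferase reporter; series mostly up to about 92 µM; nearly all actives have a fitted effect of over 15% in size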)
Summary of the method: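 Stable NIH/3T3 Gli1-Luc reporter clone; 24 hr cpd exposure after a 4 hr settling period; luminescence endpoint.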

[2] = qHTS assay to identify small molecule antagonists of the sonic hedgehog signaling (Shh) pathway (AID 1259369; calls by dose curve; note: nearly all actives have a fitted effect of over 45% in size; note: potency is the fitted concentration of half-maximal effect)
Summary of the method: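 Gli1 transcriptional reporter (firefly Luc) in NIH/3T3 background, conditioned-medium activated. 24hr exposure, luminescence endpoint.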

[3] = qHTS assay to identify small molecule agonists of the androgen receptor (AR) signaling pathway in the presence of an antagonist - cell viability counter screen (AID 1259379); note: nearly all actives have a fitted effect of over 25% in size; note: potency is the fitted concentration of half-maximal effect
Summary of the method: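 Counter screen for cell viability run in parallel with the AR agonist-mode luciferase assay. MDA-kb2 cells were co-treated with nilutamide (3.0uM final) and compounds, then incubated 16 hr at 37C, and CellTiter-Fluor fluorescence was measured.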

[4] = qHTS assay to identify small molecule agonists of the estrogen receptor beta (ER-beta) signaling pathway - cell viability counter screen (AID 1259380); note: nearly all actives have a fitted effect of over 30% in size; note: potency is the fitted concentration of half-maximal effect
Summary of the method: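 In this qHTS counter screen, HEK293T cells carrying an ER-beta/UAS beta-lactamase reporter, grown in 2% charcoal-stripped FBS, received compound for 16 hr; ATP-based CellTiter-Glo luminescence was then read after 30 min at room temperature.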

[5] = qHTS assay to identify small molecule antagonists of the estrogen receptor beta (ER-beta) signaling pathway - cell viability counter screen (AID 1259382); note: series mostly up to about 92 µM; nearly all actives have a fitted effect of over 55% in size
Summary of the method: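 HEK293T ER-beta-UAS-bla, 2% charcoal-stripped FBS; compounds + 1nM E2 16 hr 37C; CellTiter-Glo luminescence, 30 min RT.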

[6] = target: Estrogen receptor (Homo sapiens) (UniProt P03372); test: qHTS assay to identify small molecule agonists of the estrogen receptor alpha (ER-alpha) signaling pathway in the presence of an antagonist (AID 1259383; calls by dose curve; note: top concentration of the series differs between compounds; nearly all actives have a fitted effect of over 15% in size)
Summary of the method: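 ER-alpha agonism measured under antagonist challenge: 10.0nM ICI-182,780 (final) plus compound, 15 concentrations, 22hr, VM7Luc4E2 ERE-luciferase cells. Read by luminescence.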

[7] = qHTS assay to identify small molecule agonists or antagonists of the thyroid stimulating hormone receptor (TSHR) signaling pathway - wild type cell line counter screen (AID 1259384; calls by dose curve)
Summary of the method: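 Wild-type HEK293 cells were plated 18 h at 37 C/5% CO2, pin-dosed with compound plus Ro20-1724 medium, held 30 min at room temperature, then given cAMP-d2 and anti-cAMP-cryptate; fluorescence was read after 1 h. Fifteen concentrations, triplicate.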

[8] = target: Thyrotropin receptor (Homo sapiens) (UniProt P16473); test: qHTS assay to identify small molecule antagonists of the thyroid stimulating hormone receptor (TSHR) signaling pathway (AID 1259385; calls by dose curve; note: nearly all actives have a fitted effect of over 20% in size)
Summary of the method: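 TSHR-HEK293 cells were plated and held 18 h at 37C/5% CO2, then given compound plus Ro20-1724 and stimulated with TSH at 1.5 ng/mL final. After 30 min at room temperature, cAMP was detected with cAMP-d2/anti-cAMP-cryptate (1 h) by fluorescence.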

[9] = qHTS assay to identify small molecule agonists of the estrogen receptor alpha (ER-alpha) signaling pathway in the presence of an antagonist - cell viability counter screen (AID 1259386);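 note: series mostly up to about 92 µM; cells exposed to compounds for 22 h at 37 °C before the viability read; nearly all actives have a fitted effect of over 30% in size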
Summary of the method: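 Steps: 5-day stripped-FBS culture; seed and incubate 24hr; add ICI-182,780 (10.0nM final); pin 15-point compound titration; incubate 22hr at 37C; add CellTiter-Fluor at 21hr; read fluorescence.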

[10] = target: Progesterone receptor (Homo sapiens) (UniProt P06401); test: qHTS assay to identify small molecule agonists of the progesterone receptor (PR) signaling pathway (AID 1346784; calls by dose curve; note: nearly all actives have a fitted effect of over 30% in size)
Summary of the method: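 HEK 293T PR-UAS-bla reporter cells, 2% charcoal-stripped FBS; 6 hr settle at 37C/5% CO2, compound (DMSO) 16 hr, LiveBLAzer B/G FRET substrate 2 hr RT, fluorescence intensity read.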

[11] = target: Progesterone receptor (Homo sapiens) (UniProt P06401); test: qHTS assay to identify small molecule antagonists of the progesterone receptor (PR) signaling pathway (AID 1346795; active = well fitted inhibition curve with a large enough effect in the signal ratio in the repeat runs, not every such curve was filed as active; the % refers to the signal ratio; note: potency is the fitted concentration of half-maximal effect)
Summary of the method: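 Beta-lactamase reporter, HEK293T PR-UAS-bla line; 2% charcoal-stripped FBS; 6 hr pre-incubation, 37C/5% CO2. Compound + R5020 1 nM final, 16 hr. LiveBLAzer B/G FRET substrate, 2 hr RT; fluorescence intensity read.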

[12] = qHTS assay to identify small molecule antagonists of the progesterone receptor (PR) signaling pathway - cell viability counter screen (AID 1346798); note: series mostly up to about 92 µM; nearly all actives have a fitted effect of over 50% in size
Summary of the method: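 Luminescence readout (CellTiter-Glo, 30 min, RT) of viability in PR-UAS-bla HEK293T cells exposed to compound and R5020 agonist for 16 hr at 37C, 5% CO2; run in the same wells as the beta-lactamase reporter read.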

[13] = qHTS assay to identify small molecule agonists of the progesterone receptor (PR) signaling pathway - cell viability counter screen (AID 1346799; calls by dose curve; note: nearly all actives have a fitted effect of over 45% in size)
Summary of the method: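 HEK293T PR-UAS-bla, 3,000 cells/well, 2% charcoal-stripped FBS; 6 h settle, compound 16 h at 37C/5% CO2; LiveBLAzer 2 h RT, then CellTiter-Glo 30 min RT, luminescence read.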

[14] = qHTS assay to identify small molecule antagonists of the TGF-beta/Smad signaling pathway - cell viability counter screen (AID 1346824); note: nearly all actives have a fitted effect of over 50% in size
Summary of the method: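 SBE-bla HEK 293T cells were plated overnight at 37 C, then given compounds in DMSO plus TGF-beta1 (added as 0.25 ng/mL solution) for 5 hr. After the bla read, CellTiter-Glo was added to the same wells and luminescence read after 30 min at room temperature.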

[15] = qHTS assay to identify small molecule agonists of the TGF-beta/Smad signaling pathway - cell viability counter screen (AID 1346829); note: top concentration of the series differs between compounds; nearly all actives have a fitted effect of over 45% in size
Summary of the method: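 Compound-treated SBE-bla HEK 293T cells (5 hr, 37 C) were assessed for viability with CellTiter-Glo in parallel with the reporter read.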

[16] = qHTS assay to identify small molecule agonists of the TGF-beta/Smad signaling pathway (AID 1346859; active = well fitted activation curve with a large enough effect in the signal ratio in the repeat runs, not every such curve was filed as active; the % refers to the signal ratio; note: series mostly up to about 77 µM)
Summary of the method: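 Read-out: fluorescence at 460 and 530 nm (405 nm excitation) after a 2 hr room-temperature incubation with beta-lactamase FRET substrate. SBE-bla HEK 293T cells had been treated with test compounds for 5 hr at 37 C.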

[17] = target: Thyrotropin-releasing hormone receptor (Homo sapiens) (UniProt P34981); test: qHTS assay to identify small molecule antagonists of the thyrotropin-releasing hormone receptor (TRHR) signaling pathway (AID 1346877; active = well fitted inhibition curve with a large enough effect in the repeat runs, not every such curve was filed as active; note: series mostly up to about 51 µM)
Summary of the method: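 Human TRHR in HEK293 cells; inhibition of the intracellular calcium rise triggered by 1 nM TRH was followed by fluorescence over 3 min. Compounds were run at 15 concentrations, three replicates each.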

[18] = target: Estrogen receptor beta (Homo sapiens) (UniProt Q92731); test: qHTS assay to identify small molecule agonists of the estrogen receptor beta (ER-beta) signaling pathway (AID 1259377; active = well fitted activation curve with a large enough effect in the signal ratio in the repeat runs, not every such curve was filed as active; the % refers to the signal ratio)
Summary of the method: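 Beta-lactamase reporter readout: fluorescence of LiveBLAzer B/G FRET substrate after 2 h at room temperature, following 16 h compound treatment of ER-beta-UAS-bla HEK293T cells at 37C in 2% charcoal-stripped FBS medium.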

[19] = target: Estrogen receptor beta (Homo sapiens) (UniProt Q92731); test: qHTS assay to identify small molecule antagonists of the estrogen receptor beta (ER-beta) signaling pathway (AID 1259378; active = well fitted inhibition curve with a large enough effect in the signal ratio in the repeat runs, not every such curve was filed as active; the % refers to the signal ratio)
Summary of the method: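 ER-beta-UAS-bla HEK293T (GripTite) cells in 2% charcoal-stripped FBS medium were preincubated 6 hr at 37C, dosed with compound, then stimulated with 1 nM E2 (final) for 16 hr; beta-lactamase reporter read by B/G FRET fluorescence after 2 hr substrate loading.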

Measured: Potency

Chain of Thyrotropin receptor (Homo sapiens) (P16473 whole entry, looked up): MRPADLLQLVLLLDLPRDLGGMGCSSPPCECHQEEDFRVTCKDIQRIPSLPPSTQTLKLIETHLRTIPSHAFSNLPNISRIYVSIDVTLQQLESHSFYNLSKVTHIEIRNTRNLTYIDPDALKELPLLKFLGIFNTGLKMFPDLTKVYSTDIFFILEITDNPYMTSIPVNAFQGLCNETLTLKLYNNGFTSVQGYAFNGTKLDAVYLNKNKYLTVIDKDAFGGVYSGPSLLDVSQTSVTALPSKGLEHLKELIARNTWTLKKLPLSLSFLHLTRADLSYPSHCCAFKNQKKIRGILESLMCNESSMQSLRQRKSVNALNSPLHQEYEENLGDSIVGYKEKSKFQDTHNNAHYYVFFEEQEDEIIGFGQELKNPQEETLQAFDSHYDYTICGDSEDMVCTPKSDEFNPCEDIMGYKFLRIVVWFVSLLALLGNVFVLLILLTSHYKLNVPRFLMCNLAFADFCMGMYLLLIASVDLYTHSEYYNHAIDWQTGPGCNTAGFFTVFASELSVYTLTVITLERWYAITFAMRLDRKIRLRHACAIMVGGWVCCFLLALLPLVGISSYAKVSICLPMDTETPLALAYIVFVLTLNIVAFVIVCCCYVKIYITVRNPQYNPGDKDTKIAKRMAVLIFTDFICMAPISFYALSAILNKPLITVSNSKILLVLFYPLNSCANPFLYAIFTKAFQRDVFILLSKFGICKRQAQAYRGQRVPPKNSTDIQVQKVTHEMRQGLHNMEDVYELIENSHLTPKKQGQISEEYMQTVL
Chain of Estrogen receptor beta (Homo sapiens) (Q92731 whole entry, looked up): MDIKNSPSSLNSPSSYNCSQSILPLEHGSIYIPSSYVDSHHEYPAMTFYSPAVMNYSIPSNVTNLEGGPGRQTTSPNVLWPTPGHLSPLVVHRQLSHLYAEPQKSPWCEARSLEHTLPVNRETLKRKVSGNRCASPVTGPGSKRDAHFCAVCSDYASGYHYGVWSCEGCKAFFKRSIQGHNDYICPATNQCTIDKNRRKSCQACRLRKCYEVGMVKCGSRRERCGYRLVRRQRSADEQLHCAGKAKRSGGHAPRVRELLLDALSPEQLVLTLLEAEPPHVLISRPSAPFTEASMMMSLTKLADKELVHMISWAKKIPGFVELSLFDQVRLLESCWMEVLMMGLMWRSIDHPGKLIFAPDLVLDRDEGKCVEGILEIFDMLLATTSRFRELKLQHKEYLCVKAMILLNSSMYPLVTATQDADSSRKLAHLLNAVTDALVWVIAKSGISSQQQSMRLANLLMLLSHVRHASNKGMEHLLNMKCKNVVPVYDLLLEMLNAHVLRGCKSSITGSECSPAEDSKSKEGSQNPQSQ
Chain of Progesterone receptor (Homo sapiens) (P06401 whole entry, looked up): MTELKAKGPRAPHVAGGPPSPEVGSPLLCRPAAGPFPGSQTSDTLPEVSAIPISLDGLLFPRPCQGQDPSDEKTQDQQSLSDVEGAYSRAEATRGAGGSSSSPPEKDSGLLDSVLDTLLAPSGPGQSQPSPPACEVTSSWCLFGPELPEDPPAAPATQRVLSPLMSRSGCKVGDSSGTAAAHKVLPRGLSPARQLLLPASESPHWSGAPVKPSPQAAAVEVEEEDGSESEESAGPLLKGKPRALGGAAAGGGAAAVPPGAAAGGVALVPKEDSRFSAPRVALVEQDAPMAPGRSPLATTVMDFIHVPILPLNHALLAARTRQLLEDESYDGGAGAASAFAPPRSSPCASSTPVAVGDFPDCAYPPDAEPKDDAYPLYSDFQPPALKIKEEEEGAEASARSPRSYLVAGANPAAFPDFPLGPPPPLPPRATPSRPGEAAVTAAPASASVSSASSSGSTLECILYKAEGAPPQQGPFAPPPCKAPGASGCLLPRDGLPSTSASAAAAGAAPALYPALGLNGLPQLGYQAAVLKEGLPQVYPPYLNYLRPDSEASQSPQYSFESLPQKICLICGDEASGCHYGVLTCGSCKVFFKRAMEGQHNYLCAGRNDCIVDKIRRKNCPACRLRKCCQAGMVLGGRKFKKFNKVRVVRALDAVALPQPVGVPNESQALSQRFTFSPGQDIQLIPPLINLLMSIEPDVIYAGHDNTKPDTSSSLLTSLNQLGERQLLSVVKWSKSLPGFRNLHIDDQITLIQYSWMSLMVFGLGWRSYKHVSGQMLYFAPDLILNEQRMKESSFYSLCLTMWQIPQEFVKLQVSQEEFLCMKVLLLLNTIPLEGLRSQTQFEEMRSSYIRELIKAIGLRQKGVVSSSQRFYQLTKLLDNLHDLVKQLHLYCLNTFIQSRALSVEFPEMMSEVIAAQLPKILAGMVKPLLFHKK
Chain of Thyrotropin-releasing hormone receptor (Homo sapiens) (P34981 whole entry, looked up): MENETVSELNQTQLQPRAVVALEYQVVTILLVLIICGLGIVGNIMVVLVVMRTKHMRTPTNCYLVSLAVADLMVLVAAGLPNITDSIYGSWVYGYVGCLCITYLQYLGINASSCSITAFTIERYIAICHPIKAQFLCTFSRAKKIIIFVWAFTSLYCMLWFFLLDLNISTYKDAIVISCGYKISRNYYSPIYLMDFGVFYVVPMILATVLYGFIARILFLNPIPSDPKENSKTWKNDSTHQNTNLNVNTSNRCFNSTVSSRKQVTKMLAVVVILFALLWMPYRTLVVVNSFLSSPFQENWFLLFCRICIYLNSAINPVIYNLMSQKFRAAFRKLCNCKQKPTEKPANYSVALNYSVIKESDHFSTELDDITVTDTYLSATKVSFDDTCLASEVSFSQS
Chain of Estrogen receptor (Homo sapiens) (P03372 whole entry, looked up): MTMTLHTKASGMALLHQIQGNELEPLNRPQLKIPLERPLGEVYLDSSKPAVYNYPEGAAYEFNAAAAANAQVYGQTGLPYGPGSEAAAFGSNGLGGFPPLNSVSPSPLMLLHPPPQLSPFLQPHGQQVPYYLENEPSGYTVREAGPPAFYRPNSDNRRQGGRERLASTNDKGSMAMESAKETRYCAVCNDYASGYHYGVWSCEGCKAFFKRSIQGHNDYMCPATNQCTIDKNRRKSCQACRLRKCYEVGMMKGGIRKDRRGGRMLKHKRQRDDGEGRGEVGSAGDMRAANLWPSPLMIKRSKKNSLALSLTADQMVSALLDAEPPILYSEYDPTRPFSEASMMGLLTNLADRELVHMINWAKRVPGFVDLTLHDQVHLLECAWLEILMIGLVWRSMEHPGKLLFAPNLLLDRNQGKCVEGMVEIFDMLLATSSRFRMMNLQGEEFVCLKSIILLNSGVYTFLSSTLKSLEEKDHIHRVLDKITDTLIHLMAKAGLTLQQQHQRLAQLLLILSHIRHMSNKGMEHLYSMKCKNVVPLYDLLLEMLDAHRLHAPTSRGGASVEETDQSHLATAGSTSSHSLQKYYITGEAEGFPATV

Cl/C=C/Cl
not listed: [18] | [19]
inactive: all other assays above

CCCCCCCCCCCCCCCCCC(=O)O
10.8 µM (active) and inactive: [11]
17.1 µM (active) and inactive: [2]
not listed: [3] | [6] | [7] | [8] | [17] | [18] | [19]
inactive: all other assays above

ClC(Cl)c1ccccc1
not listed: [3] | [7] | [8] | [18] | [19]
inactive: all other assays above

Cc1ccccc1N
not listed: [3] | [6] | [17] | [18] | [19]
inactive: all other assays above

[N-]=[N+]=CC(=O)OC[C@H](N)C(=O)O
not listed: [6] | [17] | [18] | [19]
inactive: all other assays above

Cl[C@H]1OCCO[C@@H]1Cl
not listed: [3] | [6] | [18] | [19]
inactive: all other assays above

C=CCN=C=S
not listed: [12] | [17] | [18] | [19]
inactive: all other assays above

O=C(O)Cc1ccccc1
not listed: [3] | [7] | [8] | [18] | [19]
inactive: all other assays above

COc1nc(NC(C)C)nc(NC(C)C)n1
not listed: [2] | [3]
inactive: all other assays above

OCC(O)CCl (stereo not given)
not listed: [10] | [11] | [17] | [18] | [19]
inactive: all other assays above

C[C@H]1C(=O)O[C@@H]2CCN3CC=C(COC(=O)[C@](C)(O)[C@]1(C)O)[C@H]23
not listed: [10] | [11] | [18] | [19]
inactive: all other assays above

CN(C)C(=O)Cl
not listed: [3] | [18] | [19]
inactive: all other assays above

CCNc1nc(Cl)nc(NC(C)C)n1
not listed: [2]
inactive: all other assays above

CNC(=O)O/N=C/C(C)(C)SC
not listed: [3] | [18] | [19]
inactive: all other assays above

CCOP(=S)(OCC)Oc1ccc([N+](=O)[O-])cc1
not listed: [6] | [11] | [13] | [18] | [19]
inactive: all other assays above

OCCCCO
not listed: [6] | [18] | [19]
inactive: all other assays above

COc1cc(-c2ccc(N)c(OC)c2)ccc1N
active: [2] 6.78 µM and 8.24 µM | [4] 14.7 µM | [11] 48.8 µM and 27.3 µM and 46.3 µM
inactive and 52 µM (active): [3]
not listed: [6] | [7] | [8] | [12] | [18] | [19]
inactive: all other assays above

O=[N+]([O-])c1ccc(Cl)c(Cl)c1
not listed: [3] | [18] | [19]
inactive: all other assays above

CCOP(=S)(OCC)Oc1cc(C)nc(C(C)C)n1
not listed: [6] | [18] | [19]
inactive: all other assays above

CCCOC(=O)c1ccccc1C(=O)OCCC
not listed: [7] | [8] | [18] | [19]
inactive: all other assays above

COS(=O)(=O)OC
not listed: [7] | [8] | [18] | [19]
inactive: all other assays above

Cc1ccc(N)cc1
not listed: [3] | [6] | [17] | [18] | [19]
inactive: all other assays above

O=P1(NCCCl)OCCCN1CCCl (stereo not given)
not listed: [3] | [6] | [18] | [19]
inactive: all other assays above

Oc1ccc(Cl)cc1
not listed: [6] | [18] | [19]
inactive: all other assays above

O=C(O)CCCc1ccc(N(CCCl)CCCl)cc1
not listed: [3] | [18] | [19]
inactive: all other assays above

O=C/C=C/c1ccccc1
not listed: [18] | [19]
inactive: all other assays above
